# Results: patent publication US20150152398, “Endoribonuclease and Methods of Use Thereof” (The Regents of the University of California, published 2015)
# Molecular target: T1, TtCas6A H37A (Thermus thermophilus HB8, H37A)
# T1 chain: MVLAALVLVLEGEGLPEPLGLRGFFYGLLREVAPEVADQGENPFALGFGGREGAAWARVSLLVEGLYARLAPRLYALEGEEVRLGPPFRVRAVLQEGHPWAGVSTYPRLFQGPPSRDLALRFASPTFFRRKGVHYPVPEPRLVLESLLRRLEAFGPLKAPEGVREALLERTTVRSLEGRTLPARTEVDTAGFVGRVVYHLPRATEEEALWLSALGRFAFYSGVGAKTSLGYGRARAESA
# Assay: EMSA; Kd in FIG. 24D only
# Conditions: chain copies: 2 inferred; label: 5'-32P (EMSA); hairpin; ssRNA
# From the text: FIG. 22 illustrates that TtCas6A and TtCas6B both cleave repeats R1 and R3 and retain their cleaved products. (A) Sequences and predicted secondary structures of T. thermophilus CRISPR repeats. Sites of cleavage are indicated with blue arrows. TtCas6e (TTHB192) cleaves repeat R2, while TtCas6A (TTHA0078) and TtCas6B (TTHB231) both cleave repeats R1 and R3. (B) Cleavage product binding affinities of TtCas6A and TtCas6B enzymes. Maltose binding protein (MBP)-fused TtCas6A or TtCas6B were bound to in 5′-radiolabelled, vitro transcribed R1 and R3 RNAs. Bound and unbound fractions were resolved by electrophoresis on a native polyacrylamide gel and visualized by phosphorimaging. The data for these and all subsequent binding assays were fit with standard binding isotherms (solid line). Error bars on each data point denote standard error of the mean (SEM) from three independent experiments. (C) Experiments to confirm single turnover. RNA cleavage assays were carried out at indicated protein:RNA ratios. RNA cleavage was monitored using denaturing polyacrylamide gel electrophoresis. The data from these and all subsequent endoribonuclease activity assays were fit with single exponential curves to yield first-order rate constants. (Top to bottom: FIG. 22A, SEQ ID NOs: 1, 2, 55).
# To test the importance of the stem sequence for substrate RNA recognition by TtCas6A, a series of EMSAs was performed using R1 repeat-derived RNAs that carried single base pair substitutions (C-G→A-U). All mutant RNAs contained the complete 5′ segment and additional two nucleotides downstream of the cleavage site. Compared to the wild-type RNA, substitution of any of the four C-G base pairs in the stem led to about five-fold decrease in affinity (FIG. 24C). This is consistent with the observation that the lower three C-G base pairs are specifically read out by Arg129. The binding defect observed upon mutation of the closing (uppermost) base pair could be due to loss of stability of the stem-loop structure, which is determined by the closing base-pair (Serra et al, 1993). To further investigate the protein determinants of RNA binding, we tested the TtCas6A mutants H37A and R129A and performed binding assays using substrates R1 and R3 (FIG. 24D).
row,Sequence,binding signal
1,GUUGCAAGGGAUUGAGCCCCGUAAGGGGAUUGCGAC,~70 fold lower affinity than WT
2,GUUGCAAACCUCGUUAGCCUCGUAGAGGAUUGAAAC,~90 fold lower affinity than WT
